# Assay results published in PubChem BioAssay AID1508625 (Wald Lab, School of Medicine, Case Western Reserve …, 2021).
# Test: small molecules boosting NK-mediated OVCAR3 lysis – imaging, primary NK cells, calcein-AM imaging, primary screen (AID 1508625);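 also: compound given to NK cells 16 h before adding targets at 1.5 to 1 ratio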;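 as to z-score: more negative robust z means stronger NK killing of tumor cells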
# Details: OVCAR3 lysis by primary NK cells, at 5 µM; z-score: measured here: robust Z-score, single-point normalisation
structure (smiles),measurement,value
C=CCn1c(=S)[nH]c2cc(C(=O)Nc3cccc(C(F)(F)F)c3)ccc2c1=O,"corrected activity, negative = more killing",-6.01%
same,z-score,-1.91
Cc1ccc(C)c(NC(=O)c2ccc(-c3ccccc3)cc2)c1,"corrected activity, negative = more killing",-4.26%
same,z-score,-1.81
CCc1ccccc1-n1cnc2cc(C(=O)NCc3ccc(C)cc3)ccc21,"corrected activity, negative = more killing",-4.47%
same,z-score,-1.2
COC(=O)c1ccc(C=NN2CCN(c3ccccn3)CC2)cc1,"corrected activity, negative = more killing",-4.57%
same,z-score,-2
COCc1cc(C)[nH]c(=O)c1C(=O)NC12CC3CC(CC(C3)C1)C2,"corrected activity, negative = more killing",-5.27%
same,z-score,-1.57
COc1ccc(C(O)=C2C(=O)C(=O)N(c3ccccn3)C2c2ccc(C(C)C)cc2)cc1 (stereo unspecified),"corrected activity, negative = more killing",-1.15%
same,z-score,-0.498
CN1C(=O)C(=O)C(=C(O)c2ccc(Br)cc2)C1c1ccccc1 (stereo unspecified),"corrected activity, negative = more killing",-1.99%
same,z-score,-0.867
COc1ccccc1N1CCN(C(=O)NC2CCCCC2)CC1,"corrected activity, negative = more killing",-0.143%
same,z-score,-0.0428
Oc1cccc(CN2CCN3CCCC3C2C2CCCCC2)c1 (stereo unspecified),"corrected activity, negative = more killing",-0.454%
same,z-score,-0.198
O=C(O)c1ccc(S(=O)(=O)c2ccc3c(c2)C(=O)N(CC2CCCO2)C3=O)cc1 (stereo unspecified),"corrected activity, negative = more killing",0.388%
same,z-score,0.146
Clc1ccccc1[C@@H]1Nc2ccccc2[C@@H]2C=CC[C@@H]21,"corrected activity, negative = more killing",-1.75%
same,z-score,-0.523
COc1ccccc1CNC(=O)C1CCN(S(=O)(=O)c2cccc3nonc23)CC1,"corrected activity, negative = more killing",-5.24%
same,z-score,-1.49
OCCNCCCOc1cccc(Cl)c1Cl,"corrected activity, negative = more killing",2.34%
same,z-score,0.743
CCOc1cc(C(=S)N2CCOCC2)ccc1OC(=O)Cc1ccccc1,"corrected activity, negative = more killing",-7.5%
same,z-score,-2.32
Nc1cc(OC(=O)c2cccs2)nn1S(=O)(=O)c1ccccc1,"corrected activity, negative = more killing",-4.31%
same,z-score,-1.37
CC1CCCC(C(=O)OCc2ccccc2)N1 (stereo unspecified),"corrected activity, negative = more killing",-4.16%
same,z-score,-1.64
S=C1CSc2ccccc2N1,"corrected activity, negative = more killing",-1.4%
same,z-score,-0.377
Cc1ccc(C(=O)Oc2cccc(C(=S)N3CCOCC3)c2)cc1,"corrected activity, negative = more killing",1.48%
same,z-score,0.458
O=C1C(=Cc2cccc([N+](=O)[O-])c2)Sc2ccccc21,"corrected activity, negative = more killing",-3.79%
same,z-score,-1.61
CCCc1cc(=O)oc2cc3oc4c(c3cc12)CCCC4,"corrected activity, negative = more killing",-1.47%
same,z-score,-0.438
CN1CCc2c(sc3c2C(=O)NC(c2cccc(OCc4ccccc4)c2)N3)C1 (stereo unspecified),"corrected activity, negative = more killing",-3.2%
same,z-score,-0.991
CCN(C(=O)c1cc2cc3ccc(OC)cc3nc2o1)c1cccc(C(F)(F)F)c1,"corrected activity, negative = more killing",-3.66%
same,z-score,-0.898
O=C(Nc1ccc(Br)cc1)c1ccc(Cl)c(S(=O)(=O)N2CCCCCC2)c1,"corrected activity, negative = more killing",-9.39%
same,z-score,-2.91
COCCOC(=O)C1=C(C)N(C)C(=O)NC1c1ccccc1Cl (stereo unspecified),"corrected activity, negative = more killing",-3.72%
same,z-score,-1.32
Cc1ccc([N+](=O)[O-])cc1NS(=O)(=O)c1ccc(Cl)cc1,"corrected activity, negative = more killing",4.17%
same,z-score,1.33
Cc1onc(-c2ccccc2)c1C(=O)Nc1cccc2c1C(=O)c1ccccc1C2=O,"corrected activity, negative = more killing",-2.48%
same,z-score,-1.02
c1nc(N2CCCCCC2)c2[nH]cnc2n1,"corrected activity, negative = more killing",-0.464%
same,z-score,-0.115
CC1CCC(NC2CCCc3c2[nH]c2ccc([N+](=O)[O-])cc32)C1 (stereo unspecified),"corrected activity, negative = more killing",3.64%
same,z-score,1.59
CCOc1ccccc1C(=O)Nc1ccc(S(=O)(=O)N2CCCCC2C)cc1 (stereo unspecified),"corrected activity, negative = more killing",-4.3%
same,z-score,-1.33
O=C1C(=O)N(CCO)C(c2ccc(Br)cc2)C1=C(O)c1ccccc1 (stereo unspecified),"corrected activity, negative = more killing",-2.24%
same,z-score,-0.856
O=C(Nc1ccc(N2CCN(Cc3ccccc3Cl)CC2)cc1)c1ccco1,"corrected activity, negative = more killing",1.61%
same,z-score,0.895
O=C(c1ccc2c(=O)n(-c3ccc(F)cc3)c(=S)[nH]c2c1)N1CCc2ccccc2C1,"corrected activity, negative = more killing",-0.906%
same,z-score,-0.288
Cc1ccc(C(=O)O)c(C(=O)Nc2cccnc2)c1,"corrected activity, negative = more killing",-0.349%
same,z-score,-0.143
C=CCn1c(COc2cccc3cccnc23)nnc1SCC(=O)OC,"corrected activity, negative = more killing",-7.09%
same,z-score,-2.01
COc1cc(OC)c(C=C2C(=O)NC(=S)N(c3ccc(Cl)cc3)C2=O)cc1Br,"corrected activity, negative = more killing",-2.07%
same,z-score,-1.07
O=C(Nc1nc(-c2ccc([N+](=O)[O-])cc2)cs1)c1ccccc1F,"corrected activity, negative = more killing",-1.2%
same,z-score,-0.252
CCC1CCCCN1C(=O)c1sc2ncn(Cc3ccccc3F)c(=O)c2c1C (stereo unspecified),"corrected activity, negative = more killing",-3.67%
same,z-score,-1.34
COc1ccc(OC)c(NC(=O)c2cc3c(=O)n4ccccc4nc3s2)c1,"corrected activity, negative = more killing",-6.86%
same,z-score,-1.95
Cc1ccc(Cn2c3[n+](c4ccccc42)CC(O)CS3)cc1 (stereo unspecified),"corrected activity, negative = more killing",-3%
same,z-score,-1.55
COc1cccc(N2CCN(C(=O)Nc3ccc(F)cc3)CC2)c1,"corrected activity, negative = more killing",-2.57%
same,z-score,-1.43
Cc1cc(Nc2cccc(C(=O)O)c2)n2ncnc2n1,"corrected activity, negative = more killing",1.47%
same,z-score,0.457
COC(=O)c1cc(NC(=O)C2(S(=O)(=O)c3ccc(C)cc3)CC2)cc(C(=O)OC)c1,"corrected activity, negative = more killing",-4.1%
same,z-score,-1.16
O=C(c1cc(-c2ccc3c(c2)OCO3)nc2ccccc12)N1CCN(Cc2ccc3c(c2)OCO3)CC1,"corrected activity, negative = more killing",-3.33%
same,z-score,-1.37
